For orientation: residual activity means the signal under treatment as a percentage of the control signal.

The target of assay [1] is Homeodomain-interacting protein kinase 3 (Homo sapiens) (UniProt Q9H422). To be noted: at 1 µM.
Assay [2] has the same target. To be noted: at 10 µM.
The target in assay [3] is T1, Serine/threonine-protein kinase haspin (Homo sapiens) (UniProt Q8TF76).
T1 sequence (whole entry): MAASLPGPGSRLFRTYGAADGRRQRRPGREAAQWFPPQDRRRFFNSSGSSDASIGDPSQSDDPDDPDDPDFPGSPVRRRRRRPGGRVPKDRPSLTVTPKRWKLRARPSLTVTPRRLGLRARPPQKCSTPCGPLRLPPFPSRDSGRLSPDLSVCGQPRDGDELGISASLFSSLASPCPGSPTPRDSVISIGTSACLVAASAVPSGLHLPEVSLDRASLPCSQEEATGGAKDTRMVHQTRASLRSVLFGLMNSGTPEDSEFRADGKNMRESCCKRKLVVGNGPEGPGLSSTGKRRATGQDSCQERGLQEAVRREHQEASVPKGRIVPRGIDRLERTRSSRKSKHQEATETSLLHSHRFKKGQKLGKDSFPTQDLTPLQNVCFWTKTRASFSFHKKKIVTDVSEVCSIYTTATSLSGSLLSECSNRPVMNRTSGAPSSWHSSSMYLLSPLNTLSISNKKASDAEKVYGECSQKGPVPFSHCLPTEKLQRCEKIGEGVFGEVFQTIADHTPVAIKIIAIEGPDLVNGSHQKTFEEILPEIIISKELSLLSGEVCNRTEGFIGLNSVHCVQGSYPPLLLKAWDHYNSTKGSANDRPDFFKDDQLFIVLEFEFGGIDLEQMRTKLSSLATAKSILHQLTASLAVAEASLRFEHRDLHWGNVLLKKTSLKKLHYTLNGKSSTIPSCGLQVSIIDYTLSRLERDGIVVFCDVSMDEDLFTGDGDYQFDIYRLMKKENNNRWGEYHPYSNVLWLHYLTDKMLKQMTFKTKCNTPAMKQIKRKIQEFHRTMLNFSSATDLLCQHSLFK
As to conditions: at 1 µM; call rule not given here.

The target in assay [4] is T1, Serine/threonine-protein kinase haspin (Homo sapiens). As to conditions: at 10 µM.
For assay [5], the target named is Tyrosine-protein kinase HCK (Homo sapiens) (UniProt P08631). As to conditions: at 1 µM.
Tyrosine-protein kinase HCK (Homo sapiens), sequence (P08631 2-526 limits assumed): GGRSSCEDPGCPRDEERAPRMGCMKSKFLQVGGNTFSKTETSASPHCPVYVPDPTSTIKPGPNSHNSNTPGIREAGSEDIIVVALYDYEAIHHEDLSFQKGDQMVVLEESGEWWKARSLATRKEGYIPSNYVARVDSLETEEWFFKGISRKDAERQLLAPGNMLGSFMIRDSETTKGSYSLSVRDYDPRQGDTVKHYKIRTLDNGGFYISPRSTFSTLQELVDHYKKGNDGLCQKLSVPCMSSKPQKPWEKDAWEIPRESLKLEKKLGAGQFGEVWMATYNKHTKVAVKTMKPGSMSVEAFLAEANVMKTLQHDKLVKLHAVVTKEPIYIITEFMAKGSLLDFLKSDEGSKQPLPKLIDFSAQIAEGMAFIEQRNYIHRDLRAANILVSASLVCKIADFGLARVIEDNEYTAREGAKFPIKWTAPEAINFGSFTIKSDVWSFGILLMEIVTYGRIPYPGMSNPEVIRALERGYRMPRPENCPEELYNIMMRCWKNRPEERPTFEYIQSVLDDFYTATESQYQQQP
Assay [6] shares this target. As to conditions: at 10 µM.
Assay [7] shares this target. To be noted: at 10 µM. This is another data set of the same source.
Assay [8] has as its target Insulin-like growth factor 1 receptor (Homo sapiens) (UniProt P08069). To be noted: at 1 µM.
For assay [9] the target is unchanged. To be noted: at 10 µM.
For assay [10], the target named is T2, Protein kinase C zeta type (Homo sapiens) (UniProt Q05513).
T2 sequence (whole entry): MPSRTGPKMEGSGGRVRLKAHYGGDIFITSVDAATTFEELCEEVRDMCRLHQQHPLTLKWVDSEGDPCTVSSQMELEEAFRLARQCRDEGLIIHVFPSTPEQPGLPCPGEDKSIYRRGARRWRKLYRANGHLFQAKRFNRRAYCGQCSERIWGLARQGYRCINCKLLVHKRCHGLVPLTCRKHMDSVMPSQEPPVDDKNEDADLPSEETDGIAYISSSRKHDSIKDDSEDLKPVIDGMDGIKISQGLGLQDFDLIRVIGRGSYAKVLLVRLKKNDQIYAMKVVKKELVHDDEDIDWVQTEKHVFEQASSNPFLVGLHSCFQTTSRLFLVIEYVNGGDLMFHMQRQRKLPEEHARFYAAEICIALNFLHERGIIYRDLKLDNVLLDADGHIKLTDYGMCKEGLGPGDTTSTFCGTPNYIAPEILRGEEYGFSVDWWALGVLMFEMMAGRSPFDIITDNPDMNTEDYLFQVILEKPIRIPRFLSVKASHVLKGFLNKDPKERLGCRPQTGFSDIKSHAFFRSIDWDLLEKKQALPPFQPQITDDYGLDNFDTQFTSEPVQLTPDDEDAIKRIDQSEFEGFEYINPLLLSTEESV
As to conditions: at 10 µM.

Assay [11] concerns the target Protein kinase C eta type (Homo sapiens) (UniProt P24723). As to conditions: at 1 µM.
The target is the same in assay [12]. As to conditions: at 10 µM.
The target of assay [13] is Protein kinase C theta type (Homo sapiens) (UniProt Q04759). As to conditions: at 1 µM.
Protein kinase C theta type (Homo sapiens), sequence (Q04759 whole entry, looked up): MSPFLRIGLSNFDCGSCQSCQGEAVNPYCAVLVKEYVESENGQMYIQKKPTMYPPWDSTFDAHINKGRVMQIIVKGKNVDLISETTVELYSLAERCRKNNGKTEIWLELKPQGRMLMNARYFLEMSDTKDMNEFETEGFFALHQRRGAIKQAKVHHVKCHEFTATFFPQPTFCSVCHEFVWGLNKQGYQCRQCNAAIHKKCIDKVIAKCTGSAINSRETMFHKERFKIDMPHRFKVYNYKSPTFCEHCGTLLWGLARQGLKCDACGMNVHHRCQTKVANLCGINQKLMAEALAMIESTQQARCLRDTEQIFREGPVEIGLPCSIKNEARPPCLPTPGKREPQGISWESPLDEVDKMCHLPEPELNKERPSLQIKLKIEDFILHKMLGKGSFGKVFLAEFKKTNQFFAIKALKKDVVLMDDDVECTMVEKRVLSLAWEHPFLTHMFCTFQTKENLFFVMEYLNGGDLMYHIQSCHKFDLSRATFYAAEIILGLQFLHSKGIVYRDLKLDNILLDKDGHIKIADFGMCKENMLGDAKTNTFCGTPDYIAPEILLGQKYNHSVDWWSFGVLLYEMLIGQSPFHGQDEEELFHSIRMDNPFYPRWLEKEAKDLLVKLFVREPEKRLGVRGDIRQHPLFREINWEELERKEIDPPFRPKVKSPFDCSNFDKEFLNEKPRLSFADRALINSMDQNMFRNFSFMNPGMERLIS
Assay [14] shares this target. To be noted: at 10 µM.
The target of assay [15] is T3, Protein kinase C iota type (Homo sapiens) (UniProt P41743).
T3 sequence (whole entry): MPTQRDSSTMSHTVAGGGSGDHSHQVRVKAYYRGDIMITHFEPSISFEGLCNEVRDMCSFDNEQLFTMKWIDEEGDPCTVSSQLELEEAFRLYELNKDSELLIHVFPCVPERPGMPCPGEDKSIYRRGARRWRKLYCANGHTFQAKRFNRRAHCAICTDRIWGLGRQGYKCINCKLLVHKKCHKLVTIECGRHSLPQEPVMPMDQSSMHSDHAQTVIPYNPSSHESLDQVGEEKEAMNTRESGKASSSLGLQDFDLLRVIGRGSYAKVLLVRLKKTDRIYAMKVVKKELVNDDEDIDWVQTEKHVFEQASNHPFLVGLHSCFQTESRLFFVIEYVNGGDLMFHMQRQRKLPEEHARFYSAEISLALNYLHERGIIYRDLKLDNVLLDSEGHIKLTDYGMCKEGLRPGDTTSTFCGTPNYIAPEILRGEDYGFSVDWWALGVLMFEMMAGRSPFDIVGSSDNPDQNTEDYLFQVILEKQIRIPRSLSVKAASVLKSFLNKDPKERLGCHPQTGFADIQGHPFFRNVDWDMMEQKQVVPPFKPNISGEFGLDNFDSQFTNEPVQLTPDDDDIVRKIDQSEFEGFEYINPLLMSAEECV
To be noted: at 1 µM.

Assay [16] addresses T3, Protein kinase C iota type (Homo sapiens). As to conditions: at 10 µM.
Assay [17] has as its target T4, Serine/threonine-protein kinase D1 (Homo sapiens) (UniProt Q15139).
T4 sequence (whole entry): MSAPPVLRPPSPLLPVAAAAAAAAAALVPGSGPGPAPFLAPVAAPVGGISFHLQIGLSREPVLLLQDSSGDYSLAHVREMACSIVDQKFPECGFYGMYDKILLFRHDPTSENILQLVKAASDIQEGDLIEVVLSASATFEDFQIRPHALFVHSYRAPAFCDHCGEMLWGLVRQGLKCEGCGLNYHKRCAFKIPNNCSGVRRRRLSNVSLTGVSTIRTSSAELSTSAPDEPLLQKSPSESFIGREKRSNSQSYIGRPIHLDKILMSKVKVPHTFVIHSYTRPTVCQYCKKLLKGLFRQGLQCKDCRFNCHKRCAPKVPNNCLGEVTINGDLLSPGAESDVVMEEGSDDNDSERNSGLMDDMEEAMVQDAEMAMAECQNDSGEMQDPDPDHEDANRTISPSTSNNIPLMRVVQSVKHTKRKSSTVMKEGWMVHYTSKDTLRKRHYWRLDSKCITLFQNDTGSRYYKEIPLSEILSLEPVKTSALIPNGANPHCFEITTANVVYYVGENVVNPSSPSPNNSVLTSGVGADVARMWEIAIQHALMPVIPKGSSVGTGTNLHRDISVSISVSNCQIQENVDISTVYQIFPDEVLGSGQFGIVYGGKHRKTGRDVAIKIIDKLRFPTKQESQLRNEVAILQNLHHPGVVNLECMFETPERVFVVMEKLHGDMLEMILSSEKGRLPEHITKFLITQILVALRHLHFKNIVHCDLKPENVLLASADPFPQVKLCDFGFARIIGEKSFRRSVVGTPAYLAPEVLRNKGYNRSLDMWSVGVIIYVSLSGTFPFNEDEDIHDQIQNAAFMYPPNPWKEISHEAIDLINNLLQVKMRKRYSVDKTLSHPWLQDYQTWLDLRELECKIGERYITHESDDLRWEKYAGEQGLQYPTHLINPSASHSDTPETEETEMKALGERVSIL
To be noted: at 1 µM.

Assay [18] deals with T4, Serine/threonine-protein kinase D1 (Homo sapiens). To be noted: at 10 µM.
Assay [19] addresses Homeodomain-interacting protein kinase 2 (Homo sapiens) (UniProt Q9H2X6). As to conditions: at 10 µM.
Assay [20] deals with Tyrosine-protein kinase HCK (Homo sapiens) (UniProt P08631). As to conditions: at 1 µM. The source holds these as a separate data set.

Insulin-like growth factor 1 receptor (Homo sapiens), sequence (P08069 31-736 limits assumed): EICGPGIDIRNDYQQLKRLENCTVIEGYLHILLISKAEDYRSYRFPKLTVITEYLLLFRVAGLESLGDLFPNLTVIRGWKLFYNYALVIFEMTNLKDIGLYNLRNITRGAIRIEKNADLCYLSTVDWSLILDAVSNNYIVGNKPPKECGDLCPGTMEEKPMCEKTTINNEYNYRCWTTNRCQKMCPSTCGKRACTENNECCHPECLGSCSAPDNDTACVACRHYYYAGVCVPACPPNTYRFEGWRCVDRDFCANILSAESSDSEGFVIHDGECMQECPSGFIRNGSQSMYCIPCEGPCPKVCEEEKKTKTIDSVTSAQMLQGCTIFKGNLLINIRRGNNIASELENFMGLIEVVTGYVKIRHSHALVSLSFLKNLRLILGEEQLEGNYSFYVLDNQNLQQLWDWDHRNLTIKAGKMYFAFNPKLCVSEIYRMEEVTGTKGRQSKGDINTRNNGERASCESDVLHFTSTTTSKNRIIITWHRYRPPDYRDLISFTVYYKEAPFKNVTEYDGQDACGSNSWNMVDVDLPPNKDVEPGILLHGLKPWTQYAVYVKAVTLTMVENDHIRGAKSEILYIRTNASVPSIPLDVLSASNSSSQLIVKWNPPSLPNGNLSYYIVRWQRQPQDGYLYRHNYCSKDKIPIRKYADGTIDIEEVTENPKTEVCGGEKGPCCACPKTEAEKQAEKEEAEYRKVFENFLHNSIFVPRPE
Insulin-like growth factor 1 receptor (Homo sapiens), sequence (P08069 741-1367 limits assumed): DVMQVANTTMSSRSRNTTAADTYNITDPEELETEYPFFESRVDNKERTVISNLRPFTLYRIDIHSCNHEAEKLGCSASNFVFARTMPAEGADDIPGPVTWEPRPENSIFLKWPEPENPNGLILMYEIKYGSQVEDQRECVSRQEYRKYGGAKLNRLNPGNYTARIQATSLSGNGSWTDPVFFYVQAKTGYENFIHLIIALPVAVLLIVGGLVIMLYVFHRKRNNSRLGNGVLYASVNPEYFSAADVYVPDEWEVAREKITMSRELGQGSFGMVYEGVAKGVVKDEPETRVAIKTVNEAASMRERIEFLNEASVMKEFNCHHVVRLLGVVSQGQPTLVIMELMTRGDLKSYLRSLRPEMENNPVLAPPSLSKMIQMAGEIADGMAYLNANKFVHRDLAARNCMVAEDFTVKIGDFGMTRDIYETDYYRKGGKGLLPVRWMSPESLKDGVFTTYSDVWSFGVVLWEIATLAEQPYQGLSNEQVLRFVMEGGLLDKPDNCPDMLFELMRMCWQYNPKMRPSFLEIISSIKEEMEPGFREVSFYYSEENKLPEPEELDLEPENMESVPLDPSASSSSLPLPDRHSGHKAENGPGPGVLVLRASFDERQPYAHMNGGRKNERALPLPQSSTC
Protein kinase C eta type (Homo sapiens), sequence (P24723 whole entry): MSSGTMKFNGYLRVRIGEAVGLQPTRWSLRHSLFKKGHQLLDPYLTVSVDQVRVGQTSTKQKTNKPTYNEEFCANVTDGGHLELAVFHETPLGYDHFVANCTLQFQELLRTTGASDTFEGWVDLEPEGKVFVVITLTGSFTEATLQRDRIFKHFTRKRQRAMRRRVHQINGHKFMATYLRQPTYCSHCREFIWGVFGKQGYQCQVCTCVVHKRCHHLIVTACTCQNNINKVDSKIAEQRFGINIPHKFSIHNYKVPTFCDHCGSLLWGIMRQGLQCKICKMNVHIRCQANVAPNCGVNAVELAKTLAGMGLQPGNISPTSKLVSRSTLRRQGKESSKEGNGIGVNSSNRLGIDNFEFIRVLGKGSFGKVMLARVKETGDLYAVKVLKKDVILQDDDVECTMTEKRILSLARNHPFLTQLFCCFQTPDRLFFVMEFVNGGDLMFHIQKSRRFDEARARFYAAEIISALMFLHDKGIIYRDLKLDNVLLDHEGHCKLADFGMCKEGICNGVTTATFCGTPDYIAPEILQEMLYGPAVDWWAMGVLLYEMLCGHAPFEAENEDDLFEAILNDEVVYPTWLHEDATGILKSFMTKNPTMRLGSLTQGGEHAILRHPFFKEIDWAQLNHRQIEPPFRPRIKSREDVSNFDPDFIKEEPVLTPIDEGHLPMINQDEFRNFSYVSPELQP
Homeodomain-interacting protein kinase 3 (Homo sapiens), sequence (Q9H422 whole entry, looked up): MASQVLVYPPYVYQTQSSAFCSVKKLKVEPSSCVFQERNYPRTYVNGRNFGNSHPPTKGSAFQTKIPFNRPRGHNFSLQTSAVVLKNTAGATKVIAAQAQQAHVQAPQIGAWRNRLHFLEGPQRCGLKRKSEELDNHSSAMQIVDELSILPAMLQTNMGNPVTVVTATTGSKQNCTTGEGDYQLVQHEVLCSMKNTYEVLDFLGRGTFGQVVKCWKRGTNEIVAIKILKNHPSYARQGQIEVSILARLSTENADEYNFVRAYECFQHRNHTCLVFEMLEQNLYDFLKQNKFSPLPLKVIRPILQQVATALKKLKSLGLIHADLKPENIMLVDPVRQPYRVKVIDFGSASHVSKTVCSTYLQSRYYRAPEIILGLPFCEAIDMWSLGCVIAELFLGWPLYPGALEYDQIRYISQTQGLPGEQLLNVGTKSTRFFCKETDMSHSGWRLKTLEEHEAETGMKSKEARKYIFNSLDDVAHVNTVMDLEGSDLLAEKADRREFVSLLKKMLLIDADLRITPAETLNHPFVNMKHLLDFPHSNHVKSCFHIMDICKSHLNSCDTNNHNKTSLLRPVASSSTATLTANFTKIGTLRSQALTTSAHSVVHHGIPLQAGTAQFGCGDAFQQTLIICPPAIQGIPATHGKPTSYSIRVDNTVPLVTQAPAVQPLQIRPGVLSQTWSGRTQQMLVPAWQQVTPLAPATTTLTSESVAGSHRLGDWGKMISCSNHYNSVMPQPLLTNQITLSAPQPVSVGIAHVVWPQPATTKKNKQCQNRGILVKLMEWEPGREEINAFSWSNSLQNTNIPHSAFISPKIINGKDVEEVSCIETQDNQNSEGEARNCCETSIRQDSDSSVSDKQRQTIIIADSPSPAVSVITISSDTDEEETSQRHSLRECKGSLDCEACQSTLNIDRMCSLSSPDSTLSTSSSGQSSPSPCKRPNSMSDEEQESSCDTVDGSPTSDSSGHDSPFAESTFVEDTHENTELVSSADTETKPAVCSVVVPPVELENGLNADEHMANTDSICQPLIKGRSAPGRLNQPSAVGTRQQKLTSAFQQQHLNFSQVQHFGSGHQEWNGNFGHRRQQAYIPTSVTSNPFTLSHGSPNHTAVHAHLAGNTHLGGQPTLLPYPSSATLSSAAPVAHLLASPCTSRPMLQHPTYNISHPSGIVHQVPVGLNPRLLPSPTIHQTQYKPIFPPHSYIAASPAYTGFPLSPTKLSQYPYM

Regarding `O=[N+]([O-])/C=C/c1ccc2c(c1)OCO2`, the residual activity in [1] amounted to 101%; in assay [2], 99%; in assay [3] it was 128%; in assay [4], 115%; in assay [5] it was 85%; in [6] it was 73%. The residual activity in assay [7] amounted to 94%; in [8], 131%; in [9] it was 121%; in assay [10], 114%; in [11], 100%; in assay [12], 72%. The residual activity is 95% in [13]; 93% in assay [14]; 93% (inactive) in assay [15]; 76% in [16]; 91% in assay [17]; 88% in [18].
Consider `CC(C)[C@H](CO)Nc1nc(Nc2cccc(Cl)c2)c2ncn(C(C)C)c2n1`, for which the residual activity was determined as 36% in assay [19]; 77% in assay [2]; 100% in assay [3]; 94% in [4]; 20% in [5]; 4% in assay [6]. Besides, the residual activity in assay [20] worked out at 30%; in assay [7], 4%; in assay [8], 98%; in assay [9], 136%; in assay [10] it was 117%; in [11], 100%. Besides, the residual activity came out at 90% in assay [12]; 70% in assay [13]; 26% in [14]; 81% in assay [17]; 86% in [18].
On to `COC(=O)[C@@]1(O)C[C@H]2O[C@]1(C)n1c3ccccc3c3c4c(c5c6ccccc6n2c5c31)C(=O)NC4`, for which the residual activity is -1% in assay [19]; 54% in assay [1]; -4% in assay [2]; 8% in assay [3]; 5% in assay [4]; 3% in assay [5]. Also, the residual activity was 1% in assay [6]; 1% in assay [20]; 4% in assay [7]; 77% in [8]; 14% in assay [9]; 8% in assay [10]. In addition, the residual activity was 36% in assay [11]; 7% in assay [12]; 10% in [13]; 5% in [14]; 107% (inactive) in assay [15]; 69% in assay [16]. In addition, the results for the residual activity in assay [17] and in assay [18] were 1% and 0%, respectively.
As to `CC(C)(C)c1cc(C=C(C#N)C#N)cc(Br)c1O`, the residual activity worked out at 71% in assay [19]; 101% in [1]; 98% in [2]; 105% in assay [3]; 54% in assay [4]; 77% in assay [5]. In addition, the residual activity came out at 8% in [6]; 102% in assay [20]; 130% in assay [8]; 101% in assay [9]; 101% in assay [10]; 103% in assay [13]. In addition, the residual activity in assay [14] is 75%; in [15] it was 107% (inactive); in assay [17], 98%; in [18] it was 117%.
With `COc1ccc2c(c1)/C(=C/c1cnc[nH]1)C(=O)N2`, the residual activity in [2] was found to be 49%; in assay [3], 37%; in assay [4] it was 13%; in assay [5], 71%; in assay [6], 33%; in [7], 49%. The residual activity in assay [9] came to 128%.
Regarding `O=C1Nc2ccc3ncsc3c2/C1=C/c1c[nH]cn1`, the residual activity in assay [19] worked out at 4%; in assay [1] it was 31%; in assay [2] it was 4%; in [3], 3%; in assay [4], 1%; in assay [5] it was 58%. Besides, the residual activity in assay [6] was 19%; in assay [20], 67%; in assay [7], 24%; in assay [8] it was 132%; in assay [9] it was 68%; in assay [10], 53%. The residual activity in assay [11] is 23%; in [12], 5%; in [13], 49%; in assay [14], 10%; in assay [15], 85% (inactive); in [16] it was 73%. The residual activity in [17] is 5%; in assay [18], 4%.
Consider `COc1ccc2c(c[n+](C)c3c4cc5c(cc4ccc23)OCO5)c1OC`, for which the residual activity in [19] came to 86%; in assay [4], 69%; in [5] it was 92%; in assay [6] it was 60%; in [20] it was 95%; in [7] it was 92%. Further, the residual activity was 138% in assay [8]; 131% in assay [9]; 75% in assay [10]; 90% in assay [13]; 66% in assay [14]; 98% (inactive) in assay [15]. The values for the residual activity in assay [16], in assay [17] and in [18] were 81%, 110% and 61%, respectively.
As to `C[S+]([O-])c1ccc(-c2nc(-c3ccc(F)cc3)c(-c3ccncc3)[nH]2)cc1` (stereo not drawn), the residual activity was determined as 100% in [19]; 110% in assay [1]; 102% in [2]; 88% in assay [3]; 35% in assay [4]; 105% in assay [5]. The residual activity in assay [6] is 52%; in [20] it was 93%; in assay [7], 61%; in assay [8], 102%; in assay [9], 117%; in assay [10], 111%. For the same compound, the residual activity in [11] was 79%; in assay [12], 77%; in [13], 105%; in [14] it was 104%; in assay [15], 105% (inactive); in assay [16], 101%. The residual activity in assay [17] came to 123%; in assay [18], 66%.

These data come from ChEMBL document CHEMBL2218924, “A broad activity screen in support of a chemogenomic map for kinase signalling research and drug discovery” (Biochem J, 2013).
